Read-outs that look alike come from different tables or passages of the source.
Test system: AURKA
Conditions: read-out: apparent Kd, n = 1

## Lestaurtinib
Compound concentrations:100 nM and 1000 nM (sheet 'Lestaurtinib' of Supplementary Table 1),run:Lestaurtinib_02438_R2,Plate:MR008
  potency estimated from few doses: 18.1 nM
Compound concentrations:100 nM and 1000 nM (sheet 'Lestaurtinib' of Supplementary Table 1),run:Lestaurtinib_02438_R3,Plate:MR008
  potency estimated from few doses: 16.7 nM
Compound concentrations:100 nM and 1000 nM (sheet 'Lestaurtinib' of Supplementary Table 1),run:Lestaurtinib_02443_R1,Plate:MR009
  potency estimated from few doses: 19 nM
Compound concentrations:100 nM and 1000 nM (sheet 'Lestaurtinib' of Supplementary Table 1),run:Lestaurtinib_02443_R3,Plate:MR009
  potency estimated from few doses: 22 nM
Compound concentrations:100 nM and 1000 nM (sheet 'Lestaurtinib' of Supplementary Table 1),run:Lestaurtinib_02473_R1,Plate:MR010
  potency estimated from few doses: 20 nM
Compound concentrations:100 nM and 1000 nM (sheet 'Lestaurtinib' of Supplementary Table 1),run:Lestaurtinib_02473_R3,Plate:MR010
  potency estimated from few doses: 16.1 nM
Compound concentrations:100 nM and 1000 nM (sheet 'Lestaurtinib' of Supplementary Table 1),run:Lestaurtinib_02482_R1,Plate:MR011
  potency estimated from few doses: 18.9 nM
Compound concentrations:100 nM and 1000 nM (sheet 'Lestaurtinib' of Supplementary Table 1),run:Lestaurtinib_02482_R2,Plate:MR011
  potency estimated from few doses: 19.3 nM
Compound concentrations:100 nM and 1000 nM (sheet 'Lestaurtinib' of Supplementary Table 1),run:Lestaurtinib_02487_R1,Plate:MR012
  potency estimated from few doses: 17.5 nM
Compound concentrations:100 nM and 1000 nM (sheet 'Lestaurtinib' of Supplementary Table 1),run:Lestaurtinib_02487_R3,Plate:MR012
  potency estimated from few doses: 24.8 nM
Compound concentrations:100 nM and 1000 nM (sheet 'Lestaurtinib' of Supplementary Table 1),run:Lestaurtinib_02496_R2,Plate:MR013
  potency estimated from few doses: 17.6 nM
Compound concentrations:100 nM and 1000 nM (sheet 'Lestaurtinib' of Supplementary Table 1),run:Lestaurtinib_02566_R2,Plate:MR014
  potency estimated from few doses: 21.1 nM
Compound concentrations:100 nM and 1000 nM (sheet 'Lestaurtinib' of Supplementary Table 1),run:Lestaurtinib_02572_R1,Plate:MR015
  potency estimated from few doses: 21.1 nM
Compound concentrations:100 nM and 1000 nM (sheet 'Lestaurtinib' of Supplementary Table 1),run:Lestaurtinib_02572_R3,Plate:MR015
  potency estimated from few doses: 17.9 nM
Compound concentrations:100 nM and 1000 nM (sheet 'Lestaurtinib' of Supplementary Table 1),run:Lestaurtinib_02577_R1,Plate:MR016
  potency estimated from few doses: 21.8 nM
Compound concentrations:100 nM and 1000 nM (sheet 'Lestaurtinib' of Supplementary Table 1),run:Lestaurtinib_02577_R2,Plate:MR016
  potency estimated from few doses: 21.1 nM
Compound concentrations:100 nM and 1000 nM (sheet 'Lestaurtinib' of Supplementary Table 1),run:Lestaurtinib_02577_R3,Plate:MR016
  potency estimated from few doses: 20.9 nM
Compound concentrations:100 nM and 1000 nM (sheet 'Lestaurtinib' of Supplementary Table 1),run:Lestaurtinib_02584_R1,Plate:MR017
  potency estimated from few doses: 21.8 nM
Compound concentrations:100 nM and 1000 nM (sheet 'Lestaurtinib' of Supplementary Table 1),run:Lestaurtinib_02584_R2,Plate:MR017
  potency estimated from few doses: 19.7 nM
Compound concentrations:100 nM and 1000 nM (sheet 'Lestaurtinib' of Supplementary Table 1),run:Lestaurtinib_02601_R1,Plate:MR018
  potency estimated from few doses: 21.1 nM
Compound concentrations:100 nM and 1000 nM (sheet 'Lestaurtinib' of Supplementary Table 1),run:Lestaurtinib_02601_R2,Plate:MR018
  potency estimated from few doses: 25.6 nM
Compound concentrations:100 nM and 1000 nM (sheet 'Lestaurtinib' of Supplementary Table 1),run:Lestaurtinib_02601_R3,Plate:MR018
  potency estimated from few doses: 21.7 nM
Compound concentrations:100 nM and 1000 nM (sheet 'Lestaurtinib' of Supplementary Table 1),run:Lestaurtinib_02606_R1,Plate:MR019
  potency estimated from few doses: 19.1 nM
Compound concentrations:100 nM and 1000 nM (sheet 'Lestaurtinib' of Supplementary Table 1),run:Lestaurtinib_02606_R2,Plate:MR019
  potency estimated from few doses: 20.8 nM
Compound concentrations:100 nM and 1000 nM (sheet 'Lestaurtinib' of Supplementary Table 1),run:Lestaurtinib_02606_R3,Plate:MR019
  potency estimated from few doses: 21.9 nM
Compound concentrations:100 nM and 1000 nM (sheet 'Lestaurtinib' of Supplementary Table 1),run:Lestaurtinib_02624_R1,Plate:MR020
  potency estimated from few doses: 17.5 nM
Compound concentrations:100 nM and 1000 nM (sheet 'Lestaurtinib' of Supplementary Table 1),run:Lestaurtinib_02624_R3,Plate:MR020
  potency estimated from few doses: 15.7 nM
Compound concentrations:100 nM and 1000 nM (sheet 'Lestaurtinib' of Supplementary Table 1),run:Lestaurtinib_02724_R2,Plate:MR021
  potency estimated from few doses: 21.3 nM
Compound concentrations:100 nM and 1000 nM (sheet 'Lestaurtinib' of Supplementary Table 1),run:Lestaurtinib_02741_R2,Plate:MR023
  potency estimated from few doses: 19.9 nM
Compound concentrations:100 nM and 1000 nM (sheet 'Lestaurtinib' of Supplementary Table 1),run:Lestaurtinib_02741_R3,Plate:MR023
  potency estimated from few doses: 23.2 nM
Compound concentrations:100 nM and 1000 nM (sheet 'Lestaurtinib' of Supplementary Table 1),run:Lestaurtinib_02748_R2,Plate:MR024
  potency estimated from few doses: 22.5 nM
Compound concentrations:100 nM and 1000 nM (sheet 'Lestaurtinib' of Supplementary Table 1),run:Lestaurtinib_02748_R3,Plate:MR024
  potency estimated from few doses: 22.2 nM
Compound concentrations:100 nM and 1000 nM (sheet 'Lestaurtinib' of Supplementary Table 1),run:Lestaurtinib_02752_R1,Plate:MR025
  potency estimated from few doses: 19 nM
Compound concentrations:100 nM and 1000 nM (sheet 'Lestaurtinib' of Supplementary Table 1),run:Lestaurtinib_02752_R2,Plate:MR025
  potency estimated from few doses: 16 nM
Compound concentrations:100 nM and 1000 nM (sheet 'Lestaurtinib' of Supplementary Table 1),run:Lestaurtinib_02752_R3,Plate:MR025
  potency estimated from few doses: 19.7 nM
Compound concentrations:100 nM and 1000 nM (sheet 'Lestaurtinib' of Supplementary Table 1),run:Lestaurtinib_02765_R2,Plate:MR026
  potency estimated from few doses: 23.1 nM
Compound concentrations:100 nM and 1000 nM (sheet 'Lestaurtinib' of Supplementary Table 1),run:Lestaurtinib_02766_R1,Plate:MR027
  potency estimated from few doses: 17.5 nM
Compound concentrations:100 nM and 1000 nM (sheet 'Lestaurtinib' of Supplementary Table 1),run:Lestaurtinib_02766_R2,Plate:MR027
  potency estimated from few doses: 17 nM
Compound concentrations:100 nM and 1000 nM (sheet 'Lestaurtinib' of Supplementary Table 1),run:Lestaurtinib_02766_R3,Plate:MR027
  potency estimated from few doses: 19.1 nM
Compound concentrations:100 nM and 1000 nM (sheet 'Lestaurtinib' of Supplementary Table 1),run:Lestaurtinib_02768_R1,Plate:MR028
  potency estimated from few doses: 20.8 nM
Compound concentrations:100 nM and 1000 nM (sheet 'Lestaurtinib' of Supplementary Table 1),run:Lestaurtinib_02768_R3,Plate:MR028
  potency estimated from few doses: 19.7 nM
Compound concentrations:100 nM and 1000 nM (sheet 'Lestaurtinib' of Supplementary Table 1),run:Lestaurtinib_02795_R3,Plate:MR022
  potency estimated from few doses: 60.5 nM
